The source of these data is PubChem BioAssay.

A short description of assay [1]: inhibitors of TNFa-induced NFkB p65 translocation, primary screen, imaging, HUVEC, MLSMR starter and 10KST1 sets (AID 438;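 active = inhibition above 20% together with a positive visual image hit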;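 also: compound added about 3h40 before a 20 min TNFalpha stimulation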;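 as to inhibition: signal is the nuclear over cytoplasmic p65 intensity ratio per well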). The note with it: HUVEC TNFa-induced p65 nuclear translocation; cell count: measured here: nuclei count (cytotoxicity indicator), at 2.08 µM; inhibition: at 2 µM, stronger effect = higher value, 0% TNFa-plus-vehicle, 100% no-TNFa wells.
A short description of assay [2]: reduction of polyQ htt aggregates in cells – imaging, exon1htt(103Q)mCFP cells, high-content imaging, primary screen (AID 483;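 active = visual image review flags a hit and inhibition of aggregation exceeds 20%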;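 also: compound exposure lasted 3 days before fixation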;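 as to nuclei count: percent of the per-plate median nuclei count of sample wells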). The note with it: exon1htt(103Q)mCFP cell line, aggregate imaging, at 2 µM; inhibition of aggregation: stronger effect = higher value; nuclei count: measured here: cell count, toxicity.
A short description of assay [3]: endothelial E-selectin expression blockers – imaging, HUVEC, immunofluorescence, MLSMR starter and 10KST1 sets, primary screen (AID 487;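 active = visually confirmed hit in the image check and inhibition above 20%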;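 as to inhibition: signal is fraction of cell area covered by stained E-selectin grains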;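 as to nuclei count: 100% = median nuclei count of all wells on the same plate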). The note with it: HUVEC TNFalpha-induced E-selectin immunofluorescence imaging, at 2 µM; inhibition: stronger effect = higher value; nuclei count: measured here: cell number, toxicity.
Assay [4] can be described thus: Primary imaging screen for DUSP6 inhibitors that restore phospho-Erk in transfected HeLa cells, chemical complementation (AID 609;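 active = compounds giving at least 50% inhibition in the cell-based MKP-3 phosphatase rescue imaging test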;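 as to inhibition: phospho-Erk level distribution per well compared with pooled transfected vehicle control wells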). As to conditions: HeLa MKP-3 transfected, phospho-Erk imaging KS statistic, at 10 µM, cells stimulated with TPA for 15 min.
Assay [5] has as its target Dual specificity protein phosphatase 6 (Homo sapiens) (UniProt Q16828). The description is as above. As to conditions: HeLa MKP-3 transfected, phospho-Erk imaging KS statistic; at 10 µM; stronger effect = higher value; cells stimulated with TPA for 15 min.
In assay [6] the target is Voltage-gated potassium channel subunit beta-2 (Rattus norvegicus) (UniProt P62483). Kind of assay: inhibitors of rat Kvbeta2 reductase activity – biochemical, NADPH fluorescence, primary screen (AID 622;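 active = fluorescence slope higher than the sample average by over 3 SD, cut at about -0.22 in these data, passing the limit was not always enough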;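 also: slope of raw intensity against log time taken from 70 to 1610 s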). The note with it: recombinant KvBeta, 4-cyanobenzaldehyde reduction, at 10 µM, stronger effect = higher value.
Voltage-gated potassium channel subunit beta-2 (Rattus norvegicus), sequence (P62483 whole entry, looked up): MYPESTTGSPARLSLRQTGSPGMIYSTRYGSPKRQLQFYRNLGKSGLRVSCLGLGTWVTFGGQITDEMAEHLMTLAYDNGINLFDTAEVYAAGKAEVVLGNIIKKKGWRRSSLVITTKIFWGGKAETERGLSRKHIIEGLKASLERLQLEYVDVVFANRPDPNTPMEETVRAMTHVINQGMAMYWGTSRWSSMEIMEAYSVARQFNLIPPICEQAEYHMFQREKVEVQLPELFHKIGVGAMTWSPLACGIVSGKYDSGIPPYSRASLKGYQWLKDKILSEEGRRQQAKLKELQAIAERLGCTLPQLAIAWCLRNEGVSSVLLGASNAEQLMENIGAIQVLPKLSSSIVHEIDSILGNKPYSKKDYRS
For assay [7] the target is unchanged. Kind of assay: enhancers of rat Kvbeta2 NADPH turnover – biochemical, NADPH fluorescence, primary screen (AID 623;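 active = NADPH fluorescence slope more negative than the mean of all samples by about 3 SD, 99.7% confidence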;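 also: fluorescence intensity change per second fitted from 20 to 320 s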). As to conditions: Recombinant KvBeta, NADPH fluorescence decrease slope, 10 min; at 10 µM; stronger effect = lower value.
Assay [8] deals with Alpha-2C adrenergic receptor (Homo sapiens) (UniProt P18825). Kind of assay: compounds altering alpha2C-coupled GIRK flux – cell-based, HEK293 alpha2C/GIRK1/2, thallium flux, primary screen (AID 624;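 active = fluorescence slope after compound addition differing from the mean of all screened samples at 99.7% confidence, in either direction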;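 also: slope of fluorescence ratio to pre-addition baseline per second over 15 to 24 s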). As to conditions: thallium flux BTC fluorescence, at 10 µM, actives lie on both sides.
Alpha-2C adrenergic receptor (Homo sapiens), sequence (P18825 whole entry, looked up): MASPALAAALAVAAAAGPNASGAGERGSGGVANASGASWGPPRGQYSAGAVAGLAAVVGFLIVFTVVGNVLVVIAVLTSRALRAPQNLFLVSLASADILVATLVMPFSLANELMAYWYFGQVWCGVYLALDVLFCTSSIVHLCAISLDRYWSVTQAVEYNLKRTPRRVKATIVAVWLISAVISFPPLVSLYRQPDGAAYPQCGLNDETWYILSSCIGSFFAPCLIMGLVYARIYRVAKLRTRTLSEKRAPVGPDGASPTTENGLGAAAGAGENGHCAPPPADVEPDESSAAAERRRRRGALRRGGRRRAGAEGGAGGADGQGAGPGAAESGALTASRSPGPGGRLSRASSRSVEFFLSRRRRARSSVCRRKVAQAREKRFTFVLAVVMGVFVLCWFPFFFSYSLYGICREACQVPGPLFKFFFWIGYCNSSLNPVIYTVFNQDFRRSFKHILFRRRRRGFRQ
Assay [9] can be described thus: inhibitors of larval lipid processing in zebrafish, primary screen, whole organism, PED6 fluorescence, gall bladder and intestine (AID 686;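 active = a full or partial loss of lipid-probe fluorescence in the fish gall bladder, intestine or both, judged by eye; inactive = no fluorescence loss, or compound toxic to the fish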;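 also: larvae 5 to 7 days old with five fish per well; signal comes from phospholipase A2 cleavage of quenched PED6 carried via bile; overnight exposure to compound and PED6 before scoring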). As to conditions: Zebrafish larvae PED6 lipid processing, fluorescence scoring; screened at 20 µM (by protocol).
Assay [10] can be described thus: loss of swimming-algae plug formation – whole organism, Chlamydomonas reinhardtii, WT vs cilia-less mutant, absorbance, 96-well, primary screen (AID 463189).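 Also: 0% = wild type cc124 cells in DMSO and 100% = ciliumless bld1 mutant cells.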 As to conditions: Chlamydomonas reinhardtii gravitaxis, OD600 absorbance, 2 days; at 10 µM; stronger effect = higher value.
The nature of assay [11]: blockers of RIG-like receptor reporter activation – cell-based, Sendai virus stimulus, luciferase, 10K MLSCN set, TLR/RLR signaling modifier project, primary screen (AID 602276;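 active = inhibition at or above 50% at 10 µM; inactive = inhibition below 50%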;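 also: firefly luciferase from ISG56 promoter only with Renilla not read in this screen; 0% = Sendai virus plus DMSO and 100% = medium plus DMSO without virus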). As to conditions: HEK293 RL24 IRF3 luciferase reporter, at 10 µM, stronger effect = higher value.
Assay [12] can be described thus: TLR3 IRF3 reporter activation blockers – cell-based, poly I:C stimulus, luciferase, 10K MLSCN set, primary screen (AID 602277;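 active = inhibition of the reporter signal at or above 50%; inactive = inhibition below 50%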). As to conditions: HEK293-TLR3 RL24 IRF3 luciferase reporter, at 10 µM, stronger effect = higher value.
[13] abbreviates: measured here: cell density z-score.
The mark [14] stands for this setting: measured here: nuclear c-Myc green intensity z-score.
The mark [15] stands for this setting: measured here: nuclear pErk red intensity z-score, stronger effect = higher value.

Values joined by “and” are separate entries in the source; they are usually repeats but may differ in a detail not shown here. Equal values may be shown once. Active and inactive are the calls of the source.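 The calls were made as follows, unless noted: active = inhibition at or above 50% relative to wild type and mutant plate controls; inactive = inhibition below 50%.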

Dual specificity protein phosphatase 6 (Homo sapiens), sequence (Q16828 whole entry, looked up): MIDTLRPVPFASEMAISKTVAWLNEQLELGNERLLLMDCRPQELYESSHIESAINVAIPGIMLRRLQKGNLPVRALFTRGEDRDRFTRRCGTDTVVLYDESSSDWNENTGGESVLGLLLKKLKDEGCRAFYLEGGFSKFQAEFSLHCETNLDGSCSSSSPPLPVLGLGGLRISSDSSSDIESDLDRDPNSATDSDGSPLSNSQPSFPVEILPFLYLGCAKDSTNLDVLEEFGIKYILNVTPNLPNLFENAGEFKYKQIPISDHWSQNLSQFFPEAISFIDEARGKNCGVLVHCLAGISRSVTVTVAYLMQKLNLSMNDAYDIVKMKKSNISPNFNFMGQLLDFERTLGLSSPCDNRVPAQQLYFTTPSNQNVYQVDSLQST

In general, inhibition refers to the drop in the measured response relative to a control, in per cent. `CCC(NC(C)C)C(O)c1ccc(O)c2[nH]c(=O)ccc12` (stereo not given): the cell count in [1] was determined as 682. The inhibition in assay [1] was -3% (inactive); in assay [3] it was -80% (inactive); in assay [5] it was 13.3% (inactive); in assay [10] it was 23.9% (inactive); in assay [11] it was 17.4% (inactive); in assay [12] it was 45.8% (inactive). Also, the inhibition of aggregation in assay [2] is -11.3% (inactive). The nuclei count was 109% in assay [2] and 142% in assay [3]. Further, the z-score in assay [4] (setting [13]) stood at 0.193; in assay [4] (setting [14]), 0.138; in assay [4] (setting [15]), 0.273. In assay [6], the fluorescence slope was -0.49 (inactive). Besides, the NADPH fluorescence slope in assay [7] was -3.3e-05 (inactive). Further, the slope in assay [8] was 0.00523 (inactive). In addition, the compound was classed as inactive in assay [9].

For `CCC(c1c(C)n(C)n(-c2ccccc2)c1=O)c1c(C)n(C)n(-c2ccccc2)c1=O`, in [1], the cell count worked out at 550. Further, the inhibition in assay [1] was -4.3% (inactive); in assay [3] it was -51.3% (inactive); in [5], 3.66% (inactive); in assay [10], 5% (inactive); in [11], 17.6% (inactive); in [12], 17.1% (inactive). In [2], the inhibition of aggregation is 27.5% (inactive). The nuclei count in [2] is 89.2%; in assay [3], 125%. Also, the results for the z-score in assay [4] (setting [13]), in [4] (setting [14]) and in assay [4] (setting [15]) were -0.849, -0.188 and -0.348, respectively. Also, the fluorescence slope in assay [6] is -0.488 (inactive). Moreover, the NADPH fluorescence slope in assay [7] is -0.000154 (inactive). In assay [8], the slope was 0.00494 (inactive). In addition, the result in [9] was inactive.

In the case of `CCCCCC(=O)N1CC2(CC)CN(C(=O)CCCCC)CC(CC)(C1)C2=O`, the cell count in assay [1] came to 548. The inhibition in assay [1] was 4.4% (inactive); in assay [3] it was -77.8% (inactive); in [5] it was 7.42% (inactive); in assay [10] it was 22.6% (inactive); in assay [11], 3.77% (inactive); in assay [12], 34.5% (inactive). For the same compound, in assay [2], the inhibition of aggregation is 26.5% (inactive). Also, the nuclei count in [2] was determined as 90%; in assay [3], 117%. Besides, the z-score in assay [4] (setting [13]) was 0.465; in [4] (setting [14]), -0.132; in assay [4] (setting [15]) it was -0.254. Besides, the fluorescence slope in assay [6] is -0.308 (inactive). Further, in assay [7], the NADPH fluorescence slope is -9.9e-07 (inactive). Further, in assay [8], the slope was 0.00431 (inactive). The outcome in assay [9] was inactive.

Take `NC(N)=NC(N)=NCCc1ccccc1`: in assay [1], the cell count was determined as 589. The inhibition in assay [1] is -4.3% (inactive); in assay [3], -58.8% (inactive); in assay [5], -2.46% (inactive); in [10], -5.62% (inactive); in assay [11], 10.9% (inactive); in assay [12], 30.4% (inactive). In assay [2], the inhibition of aggregation is -8.6% (inactive). The nuclei count in assay [2] stood at 93.2%; in [3], 108%. In addition, the figures for the z-score in [4] (setting [13]), in assay [4] (setting [14]) and in [4] (setting [15]) were -1, -0.445 and -0.339, respectively. Moreover, the fluorescence slope in assay [6] was -0.439 (inactive). Moreover, the NADPH fluorescence slope in [7] was -1.7e-05 (inactive). For the same compound, in [8], the slope was 0.004 (inactive). Besides, in assay [9], the compound was classed as inactive.

Consider `CNCCCC1c2ccccc2C=Cc2ccccc21`, for which the cell count in [1] stood at 583. The inhibition in [1] was -3.3% (inactive); in assay [3], -90.5% (inactive); in assay [5] it was -11.9% (inactive); in [10], 7.66% (inactive) and 11.9% (inactive); in [11] it was 18.5% (inactive); in assay [12] it was 41.3% (inactive). The inhibition of aggregation in assay [2] is 10.3% (inactive). The nuclei count was determined as 79.5% in assay [2] and 120% in [3]. Also, the z-score stood at 0.8 in assay [4] (setting [13]), 0.418 in [4] (setting [14]) and 3.14 in [4] (setting [15]). Also, the fluorescence slope in assay [6] was -0.496 (inactive). In addition, the NADPH fluorescence slope in [7] is -5.9e-05 (inactive). For the same compound, the slope in assay [8] was 0.00425 (inactive). Also, the result in [9] was inactive.

`CCSc1nc(N)c(C#N)c(-c2ccccc2Cl)c1C#N`: the cell count in assay [1] was found to be 494. Also, the inhibition was -3.2% (inactive) in [1]; -29% (inactive) in assay [3]; -5.89% (inactive) in assay [5]; -6.34% (inactive) in [10]; -0.977% (inactive) in assay [11]; 7.05% (inactive) in assay [12]. In addition, the inhibition of aggregation in assay [2] is 25.1% (inactive). Also, the nuclei count in assay [2] is 71.7%; in assay [3], 107%. For the same compound, the z-score in assay [4] (setting [13]) was -2.31; in [4] (setting [14]) it was 3.1; in assay [4] (setting [15]) it was 0.136. For the same compound, in assay [6], the fluorescence slope was -0.473 (inactive). Further, the NADPH fluorescence slope in [7] was -0.000189 (inactive). Moreover, in [8], the slope was 0.00512 (inactive). The result in assay [9] was inactive.

Consider `CC(C)(C)NCC(O)COc1cccc2c1C[C@H](O)[C@H](O)C2` (stereo not given in full), for which, in assay [1], the cell count is 666. Also, the inhibition was 3.8% (inactive) in [1]; -100% (inactive) in assay [3]; -0.828% (inactive) in assay [5]; 18.1% (inactive) in assay [10]; 9.2% (inactive) in assay [11]; 32.8% (inactive) in [12]. The inhibition of aggregation in assay [2] is -15.5% (inactive). Besides, the nuclei count in assay [2] was 101%; in assay [3] it was 118%. The values for the z-score in assay [4] (setting [13]), in [4] (setting [14]) and in [4] (setting [15]) were 0.108, 0.144 and 1.49, respectively. The fluorescence slope in [6] was -0.441 (inactive). The NADPH fluorescence slope in assay [7] was -2.9e-05 (inactive). In addition, in assay [8], the slope is 0.00396 (inactive). The compound was classed as inactive in [9].

For `CC(Cc1ccc(O)c(O)c1)C(C)Cc1ccc(O)c(O)c1` (stereo not given), the cell count in assay [1] stood at 641. The inhibition in [1] is 12.1% (inactive); in [3] it was -62.1% (inactive); in [5] it was 16.8% (inactive); in assay [10], -9.23% (inactive); in [11] it was 3.4% (inactive); in assay [12], -2.88% (inactive). Also, the inhibition of aggregation in assay [2] was -17.2% (inactive). Further, the nuclei count in assay [2] stood at 100%; in assay [3] it was 127%. Further, the z-score in assay [4] (setting [13]) was 0.848; in [4] (setting [14]), 0.39; in assay [4] (setting [15]), -0.226. Moreover, in assay [6], the fluorescence slope was -0.504 (inactive). Besides, the NADPH fluorescence slope in assay [7] was -8.3e-05 (inactive). Further, the slope in assay [8] was 0.00569 (inactive). Further, the call in [9] was inactive.

Take `Cc1cc(-c2ccc(F)cc2)nc2cc(C(N)=O)nn12`: the cell count in assay [1] is 567. Also, the inhibition is -4% (inactive) in assay [1]; 14.3% (inactive) in [3]; 5.57% (inactive) in assay [5]; 13.5% (inactive) in assay [10]; -10.5% (inactive) in assay [11]; -21.7% (inactive) in [12]. Moreover, in [2], the inhibition of aggregation was 8.1% (inactive). The nuclei count came out at 99.3% in assay [2] and 117% in [3]. The results for the z-score in assay [4] (setting [13]), in assay [4] (setting [14]) and in assay [4] (setting [15]) were -0.951, 0.396 and -0.666, respectively. The fluorescence slope in assay [6] is -0.377 (inactive). For the same compound, the NADPH fluorescence slope in [7] was -0.000109 (inactive). Also, in assay [8], the slope is 0.00367 (inactive). For the same compound, in assay [9], the compound was classed as inactive.

For the compound `CCCC(=O)O[C@]1(C(=O)COC(C)=O)CC[C@H]2[C@@H]3C[C@H](F)C4=CC(=O)C=C[C@]4(C)[C@@]3(F)[C@@H](O)C[C@@]21C`, the cell count in assay [1] came to 642. The inhibition in assay [1] was -9.3% (inactive); in assay [3], -95.2% (inactive); in [5], -0.493% (inactive); in assay [10], 9.17% (inactive); in [11], 15.9% (inactive); in [12], 48.2% (inactive). Also, the inhibition of aggregation in [2] was -34.4% (inactive). In addition, the nuclei count in assay [2] was determined as 61.6%; in assay [3], 136%. Besides, the figures for the z-score in [4] (setting [13]), in [4] (setting [14]) and in [4] (setting [15]) were -0.0756, -0.093 and 0.355, respectively. Besides, in [6], the fluorescence slope is -0.5 (inactive). For the same compound, in assay [7], the NADPH fluorescence slope was -5.5e-05 (inactive). Besides, in assay [8], the slope is 0.00445 (inactive). Also, the call in assay [9] was inactive.
